The record followed here is PubChem BioAssay.

The source made the active and inactive calls. Unless noted, how the calls were made is not given here.

The test system of experiment [1] is Wnt5a (protein binding on small-molecule microarray). In words: Wnt5a binders on small-molecule microarray, primary screen, biophysical, 635/667 nm fluorescence (AID 1142).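 Further: fluorescence read at 667 nm with signal to noise per printed feature.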 The conditions noted are these: 635 nm fluorescence, higher = more signal.
A short description of experiment [2]: cell viability in Huh7 cells, primary screen, cytotoxicity control for HCV replication inhibitor project, CellTiter-Glo luminescence, basal, 48 h (AID 1143).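 Further: Huh7 hepatoma cells carrying a hepatitis C replication reporter with no stimulus; test concentration not given here.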 To be noted: Huh7 HCV replicon, higher = more signal, called active from +8 up or from −8 down.
Experiment [3] can be described thus: P. aeruginosa biofilm formation inhibitors, primary screen, PAO1 strain, BacTiter-Glo luminescence, LB-PBS (AID 1144). To be noted: 12 h, higher = more signal.
The nature of experiment [4]: CREB reporter modulators without forskolin, primary screen, cell-based, PC12, CRE-LacZ reporter, unstimulated (AID 1145). The conditions noted are these: no forskolin, luminescence, 4.5 h, higher = more signal, called active from +8 up or from −8 down.
A short description of experiment [5]: CREB reporter modulators under forskolin, primary screen, cell-based, PC12, CRE-LacZ reporter, forskolin-stimulated (AID 1146).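 Further: PC12 cells with 6xCRE LacZ reporter stimulated by forskolin 10 µM; beta-galactosidase reporter signal reflecting CREB driven transcription.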 To be noted: luminescence, 4.5 h, higher = more signal, called active from +8 up or from −8 down.
Experiment [6] concerns the target Streptavidin (Streptomyces avidinii) (UniProt P22629). The experiment can be described thus: streptavidin binders on small-molecule microarray, primary screen, artefact control for SMM compound annotation, biophysical, 635/667 nm fluorescence (AID 1147).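 Further: signal reflects streptavidin binding to arrayed compounds as a control protein.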 To be noted: streptavidin binding, higher = more signal.
A short description of experiment [7]: small-molecule binders of probe aInhba, primary screen, biochemical, small-molecule microarray, 635/667 nm fluorescence (AID 1148).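 Further: score merges 667nm spot fluorescence with signal-to-noise for antibody binding to printed compounds.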 The conditions noted are these: higher = more signal.
In experiment [8] the target is Torsin-1A (Homo sapiens) (UniProt O14656). In words: torsin A binders from cell lysate, primary screen, small-molecule microarray, wild-type, 635/667 nm (AID 1149). The conditions noted are these: COS7 hTOR1A-WT lysate, 635 nm fluorescence, higher = more signal.
The target is the same in experiment [9]. In words: small-molecule binders of mutant TOR1A in lysate, primary screen, cell lysate, small-molecule microarray, COS7 lysate, 635/667 nm fluorescence (AID 1150).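 Further: score pools 667 nm emission and signal to noise measuring lysate protein binding.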 The conditions noted are these: COS7 hTOR1A mutant lysate, 635 nm fluorescence, higher = more signal.
For experiment [10], the system named is Sonic hedgehog protein (Shh). In words: small-molecule binders of Shh protein, primary screen, biochemical, small-molecule microarray, 635/667 nm fluorescence (AID 1151).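 Further: Shh protein binding to compounds spotted on small-molecule microarray slides; score combines spot fluorescence intensity with signal-to-noise across triplicate slides.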 The conditions noted are these: small-molecule microarray binding, 635 nm fluorescence; higher = more signal.
Experiment [11] is described as follows: E. coli DRC41 culture turbidity changes, primary screen, E. coli filamentation inducer project, strain DRC41, OD650, 48 h (AID 1152).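 Further: E. coli MC1000 strain DRC41 lacking acrAB efflux pump and sulA.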 To be noted: E. coli DRC41 (acrAB sulA), higher = more signal, called active from +8 up or from −8 down.
Experiment [12] can be described thus: small-molecule binders of probe aLefty1, primary screen, biochemical, small-molecule microarray, 635/667 nm fluorescence (AID 1153).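 Further: score merges spot fluorescence with signal-to-noise ratio from the scanned slide images.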 The conditions noted are these: higher = more signal.
The nature of experiment [13]: PSAC antagonists in infected red cells, primary screen, cell-based, P. falciparum Indochina, OD700, 1 h (AID 1154). The conditions noted are these: P. falciparum Indochina infected RBC osmotic lysis, higher = more signal, called active from +8 up or from −8 down.
A short description of experiment [14]: PSAC antagonists in infected red cells, primary screen, cell-based, P. falciparum Indochina, OD700, 2 h (AID 1155).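 Further: lysis reports solute entry through the parasite surface anion channel PSAC; channel blockers reduce lysis of infected cells.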 The conditions noted are these: P. falciparum Indochina infected erythrocytes, osmotic lysis OD700; higher = more signal, called active from +8 up or from −8 down.
Experiment [15] is described as follows: osmotic lysis modulators in infected erythrocytes, primary screen, PSAC antagonist project, cell-based, P. falciparum Indochina, OD700, 3 h (AID 1156). The conditions noted are these: higher = more signal, called active from +8 up or from −8 down.
Experiment [16] can be described thus: PSAC antagonists in infected red cells, primary screen, cell-based, P. falciparum Indochina, OD700, 18 h (AID 1157). The conditions noted are these: P. falciparum Indochina infected erythrocytes, osmotic lysis OD700, 18 h; higher = more signal, called active from +8 up or from −8 down.
The nature of experiment [17]: modulators of S6 phosphorylation in cells, primary screen, cell-based, A549, cytoblot, luminescence, serum-stimulated (AID 1158).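 Further: serum-stimulated A549 lung adenocarcinoma cells; signal is phosphorylated S6 detected by cytoblot immunostaining with HRP secondary.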 The conditions noted are these: A549 phospho-S6 cytoblot, 5 h, higher = more signal.
In experiment [18] the target is NADPH oxidase 2 (Homo sapiens) (UniProt P04839). The experiment can be described thus: NOX2-dependent H2O2 signal modulators, primary screen, NOX inhibitor project, cell-based, HEK293-NOX2, PMA-stimulated, Amplex Red fluorescence (AID 1159). Further: test concentration not given here. To be noted: 45 min, higher = more signal, called active from +8 up or from −8 down.
Experiment [19] has as its target NADPH oxidase 4 (Homo sapiens) (UniProt Q9NPH5). In words: NOX4-dependent H2O2 signal modulators, primary screen, NOX inhibitor project, cell-based, HEK293-NOX4, tetracycline-induced, Amplex Red fluorescence (AID 1160). To be noted: 45 min, higher = more signal, called active from +8 up or from −8 down.
Experiment [20] addresses NADPH oxidase 5 (Homo sapiens) (UniProt Q96PH1). In words: NOX5-dependent H2O2 signal modulators, primary screen, NOX inhibitor project, cell-based, HEK293-NOX5, Amplex Red fluorescence (AID 1161). The conditions noted are these: HEK293-NOX5, ionomycin, 45 min, higher = more signal.

Sequence of Streptavidin (Streptomyces avidinii) (P22629 whole entry, looked up): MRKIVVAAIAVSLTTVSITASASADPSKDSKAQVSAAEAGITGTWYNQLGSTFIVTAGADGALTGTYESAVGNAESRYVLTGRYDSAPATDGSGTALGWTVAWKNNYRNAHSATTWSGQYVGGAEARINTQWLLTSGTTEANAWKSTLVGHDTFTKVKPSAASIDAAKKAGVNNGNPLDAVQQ
Sequence of Torsin-1A (Homo sapiens) (O14656 whole entry, looked up): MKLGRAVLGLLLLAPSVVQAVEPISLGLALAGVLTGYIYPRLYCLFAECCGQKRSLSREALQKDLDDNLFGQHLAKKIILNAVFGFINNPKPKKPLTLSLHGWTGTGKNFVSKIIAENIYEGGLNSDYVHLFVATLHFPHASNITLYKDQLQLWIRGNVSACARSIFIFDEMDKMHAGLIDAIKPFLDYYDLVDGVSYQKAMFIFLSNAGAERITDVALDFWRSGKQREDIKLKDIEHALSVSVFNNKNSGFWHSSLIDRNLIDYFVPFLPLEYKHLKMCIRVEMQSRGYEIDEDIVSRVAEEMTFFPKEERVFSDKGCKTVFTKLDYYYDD
Sequence of NADPH oxidase 5 (Homo sapiens) (Q96PH1 whole entry, looked up): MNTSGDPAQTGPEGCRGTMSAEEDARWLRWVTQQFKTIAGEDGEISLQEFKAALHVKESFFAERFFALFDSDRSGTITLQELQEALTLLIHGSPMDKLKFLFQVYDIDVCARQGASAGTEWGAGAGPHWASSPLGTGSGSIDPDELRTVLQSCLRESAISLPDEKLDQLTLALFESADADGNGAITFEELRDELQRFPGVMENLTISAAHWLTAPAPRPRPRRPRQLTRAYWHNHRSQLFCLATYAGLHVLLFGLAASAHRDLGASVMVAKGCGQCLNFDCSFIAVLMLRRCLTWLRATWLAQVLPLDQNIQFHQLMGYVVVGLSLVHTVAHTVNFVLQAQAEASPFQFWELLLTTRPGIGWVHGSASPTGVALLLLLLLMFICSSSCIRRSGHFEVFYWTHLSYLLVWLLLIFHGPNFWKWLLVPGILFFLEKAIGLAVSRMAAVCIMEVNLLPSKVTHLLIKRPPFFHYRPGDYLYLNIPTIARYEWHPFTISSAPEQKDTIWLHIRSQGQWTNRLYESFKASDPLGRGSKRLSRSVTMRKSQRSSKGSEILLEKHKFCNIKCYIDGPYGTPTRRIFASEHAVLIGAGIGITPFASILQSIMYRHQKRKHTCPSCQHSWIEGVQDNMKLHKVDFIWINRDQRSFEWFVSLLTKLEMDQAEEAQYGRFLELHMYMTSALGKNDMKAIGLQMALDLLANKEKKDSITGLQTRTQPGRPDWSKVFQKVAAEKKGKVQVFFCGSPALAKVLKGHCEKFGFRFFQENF
Sequence of NADPH oxidase 2 (Homo sapiens) (P04839 whole entry, looked up): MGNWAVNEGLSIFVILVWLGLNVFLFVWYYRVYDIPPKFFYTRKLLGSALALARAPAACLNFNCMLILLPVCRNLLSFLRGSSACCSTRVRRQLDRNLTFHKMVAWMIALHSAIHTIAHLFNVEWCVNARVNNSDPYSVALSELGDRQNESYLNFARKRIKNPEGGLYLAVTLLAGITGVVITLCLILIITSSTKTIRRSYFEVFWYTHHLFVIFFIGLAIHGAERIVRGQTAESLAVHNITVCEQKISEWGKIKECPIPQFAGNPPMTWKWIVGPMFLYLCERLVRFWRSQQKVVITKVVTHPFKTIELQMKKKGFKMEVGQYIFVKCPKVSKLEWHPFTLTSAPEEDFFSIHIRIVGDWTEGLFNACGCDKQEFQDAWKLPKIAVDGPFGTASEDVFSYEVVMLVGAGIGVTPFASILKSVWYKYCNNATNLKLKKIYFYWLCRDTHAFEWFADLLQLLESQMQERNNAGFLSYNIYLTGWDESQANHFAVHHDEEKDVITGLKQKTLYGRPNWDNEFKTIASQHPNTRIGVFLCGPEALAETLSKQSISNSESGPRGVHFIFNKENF
Sequence of NADPH oxidase 4 (Homo sapiens) (Q9NPH5 whole entry, looked up): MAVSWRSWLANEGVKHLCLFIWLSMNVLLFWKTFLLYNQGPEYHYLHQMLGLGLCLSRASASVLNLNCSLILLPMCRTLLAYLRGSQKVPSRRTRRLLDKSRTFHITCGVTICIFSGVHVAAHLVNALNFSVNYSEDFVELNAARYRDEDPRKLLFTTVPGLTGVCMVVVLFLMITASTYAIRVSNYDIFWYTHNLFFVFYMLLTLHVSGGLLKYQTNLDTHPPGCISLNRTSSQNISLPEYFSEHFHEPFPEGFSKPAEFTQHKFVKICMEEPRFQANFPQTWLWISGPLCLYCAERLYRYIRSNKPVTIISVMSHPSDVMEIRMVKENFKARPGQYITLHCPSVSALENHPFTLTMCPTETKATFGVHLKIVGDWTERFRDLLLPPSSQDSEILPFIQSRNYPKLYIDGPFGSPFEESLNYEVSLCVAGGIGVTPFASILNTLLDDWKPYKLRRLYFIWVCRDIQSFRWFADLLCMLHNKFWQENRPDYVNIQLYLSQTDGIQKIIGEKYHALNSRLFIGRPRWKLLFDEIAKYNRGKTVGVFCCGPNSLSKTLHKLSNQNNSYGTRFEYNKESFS

In the case of `COCCCNC(=O)[C@@]1(Sc2ccc(C)cc2)CC(=O)N(Cc2ccccc2Cl)[C@@H]1c1ccc(CO)cc1I`, the composite z-score in experiment [1] was -0.509; in experiment [6], -0.768; in experiment [7], -0.128; in the experiment with Torsin-1A (Homo sapiens) [8], -1.03; with Torsin-1A (Homo sapiens) [9], -0.213; in experiment [10], -0.519. For the same molecule, in [12], the composite z-score was 0.0004. In addition, the z-score in experiment [2] is -1.35 (inactive); in experiment [3] it was 0.241 (inactive); in experiment [4], -0.168 (inactive); in experiment [5], 1.68 (inactive); in experiment [11], -0.192 (inactive); in [13], 3.44 (inactive). Besides, the z-score in [14] is 0.325 (inactive); in experiment [15], -0.575 (inactive); in experiment [16] it was 0.181 (inactive); in experiment [17], -0.487; in experiment [18] it was 1.52 (inactive); in experiment [19] it was -1.12 (inactive). The molecule also gave a z-score in experiment [20] of 2.08.
Regarding `C=CCC(OC(C)=O)[C@@H]1[C@@H](N(Cc2ccc(-c3cccc(C(F)(F)F)c3)o2)C(=O)c2cccc3ccccc23)c2cc(OCCCO)ccc2N1C(=O)Cc1ccc(OC)cc1` (stereo not given in full), the composite z-score was -0.307 in experiment [1]; -0.551 in experiment [6]; -0.102 in experiment [7]; -0.577 with Torsin-1A (Homo sapiens) [8]; 0.264 with Torsin-1A (Homo sapiens) [9]; 0.439 in experiment [10]. Moreover, in experiment [12], the composite z-score is -0.0818. The z-score in experiment [2] was -2.29 (inactive); in experiment [3], 0.302 (inactive); in [4] it was -0.593 (inactive); in experiment [5], 0.0843 (inactive); in [11], 0.386 (inactive); in experiment [13], 1.62 (inactive). Also, the z-score in experiment [14] is 0.753 (inactive); in [15], 1.94 (inactive); in [16] it was 0.702 (inactive); in experiment [17], 0.461; in experiment [18], -3.21 (inactive); in [19] it was -1.73 (inactive). Further, in experiment [20], the z-score is -1.49.
Take `CC(C)[C@H]1NC(=O)[C@@]23C(=O)N[C@@H](Cc4ccccc4)C2[C@H](C)[C@@]2(C)O[C@H]2C3/C=C/CCC/C=C/CNC(=O)[C@H](Cc2ccccc2)NC1=O` (stereo not given in full): the composite z-score in experiment [1] is -0.178; in experiment [6], -0.77; in experiment [7], -0.152; with Torsin-1A (Homo sapiens) [8], 0.343; with Torsin-1A (Homo sapiens) [9], 0.671; in [10], 2.03. For the same molecule, the composite z-score in experiment [12] is 0.0582. The z-score in [2] is -1.23 (inactive); in [3], 1.01 (inactive); in experiment [4], 1.4 (inactive); in experiment [5], -0.723 (inactive); in experiment [11], -0.246 (inactive); in experiment [13], 1.18 (inactive). Moreover, the z-score in [14] is 0.581 (inactive); in [15], 0.81 (inactive); in experiment [16], 0.182 (inactive); in [17], 0.352; in experiment [18], 1.46 (inactive); in experiment [19] it was 0.525 (inactive). Also, the z-score in [20] turned out to be 0.896.
For the molecule `CO[C@H]1O[C@H](CO)[C@@H](OC(=O)c2ccc(Br)cc2)[C@@H]2OC(=O)[C@H](Cc3ccccc3)C/C=C/C[C@@H](Cc3ccccc3)C(=O)O[C@@H]12`, the composite z-score in [1] was 0.293; in experiment [6], 0.088; in experiment [7], -0.263; with Torsin-1A (Homo sapiens) [8], -0.295; with Torsin-1A (Homo sapiens) [9], -0.0307; in experiment [10], 0.984. In addition, the composite z-score in experiment [12] is -0.715. In addition, the z-score in experiment [2] is -3.95 (inactive); in [3] it was -1.16 (inactive); in experiment [4], -0.0017 (inactive); in experiment [5], -0.175 (inactive); in [11] it was 2.28 (inactive); in experiment [13], 2.36 (inactive). Besides, the z-score in experiment [14] was -0.765 (inactive); in experiment [15], -1.53 (inactive); in experiment [16] it was -1.02 (inactive); in experiment [17], 1.92; in [18] it was -4.18 (inactive); in experiment [19], -0.416 (inactive). Moreover, in experiment [20], the z-score is -1.82.
